{"source": "PubChem BioAssay (NCATS)", "note": "Results filed as inconclusive are left out. Where a call stands in place of a potency, no number is given. Active and inactive are the calls of the source. Calls follow the shape of the dose curve; as a rule, active = well fitted cell-killing curve with a large enough effect; inconclusive = small, poorly fitted or top-dose-only effect, or effect the other way; inactive = no such curve, though single readings can be large or run the other way. Peptide text beside a SMILES is read from it. Potency is read from the fitted curve at half-maximal effect.", "data": [{"test": "Quantitative High-Throughput drug screen in 47 multiple myeloma cell lines against the NCATS MIPE library collection: OPM2_DSMZ cell viability assay (AID 1919872); also: nearly all actives have a fitted effect of over 30% in size", "conditions": "OPM2 myeloma viability, CellTiter-Glo ATP luminescence, 48 h; series mostly up to 45.8 µM", "method_in_brief": "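Myeloma cells (500 per well) were exposed to MIPE 4.0 compounds by pin transfer and incubated 48 hours at 37C, 5% CO2. Viability was read as ATP by CellTiter-Glo luminescence, normalised to DMSO (100%) and media-only (0%) wells.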", "values": [{"molecule": "CC(=O)N1CCN(c2ccc(OC[C@H]3CO[C@](Cn4ccnc4)(c4ccc(Cl)cc4Cl)O3)cc2)CC1", "Potency": "18.7 µM (active)"}, {"molecule": "CCC[C@@H]1C[C@@H](C(=O)N[C@@H]([C@H]2O[C@H](SC)[C@H](O)[C@@H](O)[C@H]2O)[C@@H](C)O)N(C)C1", "Potency": "inactive"}, {"molecule": "COC(=O)[C@H](Cc1ccccc1)NC(=O)[C@@H](N)CC(=O)O", "note": "(H-Asp-Phe-OMe)", "Potency": "inactive"}, {"molecule": "C[C@@H](c1ncncc1F)[C@](O)(Cn1cncn1)c1ccc(F)cc1F", "Potency": "inactive"}, {"molecule": "CCCCc1ccc2nc(NC(=O)OC)[nH]c2c1", "Potency": "0.0166 µM (active)"}, {"molecule": "CC(C)(S)[C@@H](N)C(=O)O", "Potency": "inactive"}, {"molecule": "CC[C@]1(O)C[C@H]2CN(CCc3c([nH]c4ccccc34)[C@@](C(=O)OC)(c3cc4c(cc3OC)N(C=O)[C@H]3[C@@](O)(C(=O)OC)[C@H](OC(C)=O)[C@]5(CC)C=CCN6CC[C@]43[C@@H]65)C2)C1", "Potency": "0.003 µM (active)"}, {"molecule": "COc1c2occc2cc2ccc(=O)oc12", "Potency": "inactive"}, {"molecule": "CN(c1nccc(=O)[nH]1)C1CCN(c2nc3ccccc3n2Cc2ccc(F)cc2)CC1", "Potency": "inactive"}, {"molecule": "COC(=O)C1=C(C)NC(C)=C(C(=O)OC(C)C)C1c1cccc2nonc12", "note": "(configuration not stated)", "Potency": "inactive"}, {"molecule": "CN(C)C(=O)[C@H](O)[C@H](Cc1ccccc1)NC(=O)c1cc2cc(Cl)ccc2[nH]1", "Potency": "14.8 µM (active)"}, {"molecule": "COc1cc2nc(N3CCN(C(=O)C4CCCO4)CC3)nc(N)c2cc1OC", "note": "(configuration not stated)", "Potency": "inactive"}, {"molecule": "CCCc1cc(=O)[nH]c(=S)[nH]1", "Potency": "inactive"}, {"molecule": "COC1=C(OC)C(=O)C(CCCCCCCCCCO)=C(C)C1=O", "Potency": "inactive"}, {"molecule": "CN(C)c1ccc(O)c2c1C[C@H]1C[C@H]3[C@H](N(C)C)C(=O)C(C(N)=O)=C(O)[C@@]3(O)C(=O)C1=C2O", "Potency": "20.9 µM (active)"}, {"molecule": "Cc1cccc(-c2[nH]ncc2-c2ccc3ncccc3n2)n1", "Potency": "inactive"}, {"molecule": "CCC(C)(Oc1ccc(C2(c3ccc(OC(C)(CC)C(=O)O)cc3)CCCCC2)cc1)C(=O)O", "note": "(configuration not stated)", "Potency": "inactive"}, {"molecule": "CC(C)c1nc(CN(C)C(=O)N[C@H](C(=O)N[C@@H](Cc2ccccc2)C[C@H](O)[C@H](Cc2ccccc2)NC(=O)OCc2cncs2)C(C)C)cs1", "Potency": "20.9 µM (active)"}, {"molecule": "CN(C)CCCC1(c2ccc(F)cc2)OCc2cc(C#N)ccc21", "note": "(configuration not stated)", "Potency": "inactive"}, {"molecule": "CCCS(=O)c1ccc2nc(NC(=O)OC)[nH]c2c1", "note": "(configuration not stated)", "Potency": "23.5 µM (active)"}, {"molecule": "CN(C)C(=O)COC(=O)Cc1ccc(OC(=O)c2ccc(N=C(N)N)cc2)cc1", "Potency": "inactive"}, {"molecule": "Nc1cc(C(Cl)=C(Cl)Cl)c(S(N)(=O)=O)cc1S(N)(=O)=O", "Potency": "inactive"}, {"molecule": "CC(C)[C@H](N)C(=O)OCCOCn1cnc2c(=O)[nH]c(N)nc21", "Potency": "inactive"}, {"molecule": "COC(=O)N[C@H](C(=O)N[C@@H](Cc1ccccc1)[C@@H](O)CN(Cc1ccc(-c2ccccn2)cc1)NC(=O)[C@@H](NC(=O)OC)C(C)(C)C)C(C)(C)C", "Potency": "inactive"}, {"molecule": "CCOC(=O)c1c(C)n(C)c2ccc(O)cc12", "Potency": "inactive"}, {"molecule": "CCCOc1ccc2nc(NC(=O)OC)[nH]c2c1", "Potency": "0.0105 µM (active)"}, {"molecule": "O=C1NC(=O)C(c2ccccc2[N+](=O)[O-])=C1Nc1ccc(O)c(Cl)c1", "Potency": "inactive"}, {"molecule": "COc1cc(OC)c(C(=O)CCCN2CCCC2)c(OC)c1", "Potency": "inactive"}, {"molecule": "CN1C(C(=O)Nc2ccccn2)=C(O)c2sccc2S1(=O)=O", "Potency": "inactive"}, {"molecule": "Cc1cc(Cl)ccc1OCCCC(=O)NO", "Potency": "inactive"}, {"molecule": "Cc1cc(=O)c2c(O)c3c(O)cc(=O)c4c3c3c(cc(O)c1c23)C(C)(C)C=4O", "Potency": "13.2 µM (active)"}, {"molecule": "CCN(CC)CCOc1ccc(Cc2ccccc2)cc1", "Potency": "inactive"}, {"molecule": "NS(=O)(=O)c1cc(C(=O)O)c(NCc2ccco2)cc1Cl", "Potency": "inactive"}, {"molecule": "CC(C)c1ccc2c(c1)c(SC(C)(C)C)c(CC(C)(C)C(=O)O)n2Cc1ccc(Cl)cc1", "Potency": "inactive"}, {"molecule": "Cn1c(NCCN(CCO)CCCc2ccc([N+](=O)[O-])cc2)cc(=O)n(C)c1=O", "Potency": "inactive"}, {"molecule": "C[Se]CCC(N)C(=O)O", "note": "(configuration not stated)", "Potency": "inactive"}, {"molecule": "O=c1c(O)c(-c2cc(O)c(O)c(O)c2)oc2cc(O)cc(O)c12", "Potency": "26.4 µM (active)"}]}]}
